From PubChem BioAssay (NCI)
This is part of a sample that, as a whole, favours compounds with a hit. Of some 79,000 tested, about 15% had one in any assay. The source made the active and inactive calls. Rule as the data show it: active = growth inhibition above about 70%; inactive = the rest.

Tests used:
[1] = NCI Yeast Anticancer Drug Screen. Data for the rad50 strain (AID 155);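 also: 0% = growth of vehicle-only cultures of the same strain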; settings: S. cerevisiae rad50 strain growth inhibition; at 50.0 µM; hits give high values
Procedure, shortened: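 Compounds were tested on a yeast strain with an engineered DNA damage repair alteration; the reported value is growth inhibition normalised to vehicle treatment.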

[2] = NCI Yeast Anticancer Drug Screen. Data for the mec2-1 strain (AID 157); settings: S. cerevisiae mec2-1 strain, at 50.0 µM, hits give high values
Procedure, shortened: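 Readout is yeast growth inhibition, normalised to vehicle-treated controls, in the mec2-1 strain exposed to compound.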

[3] = NCI Yeast Anticancer Drug Screen. Data for the sgs1 mgt1 strain (AID 161);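 also: 0% = growth of cultures given vehicle only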; settings: S. cerevisiae sgs1 mgt1 strain, at 50.0 µM, hits give high values
Procedure, shortened: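 This yeast growth screen uses a strain with defined DNA-repair lesions; compound-treated growth is compared with vehicle-treated growth.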

[4] = NCI Yeast Anticancer Drug Screen. Data for the cln2 rad14 strain (AID 165);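 also: 0% = growth equal to vehicle treated cultures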; settings: S. cerevisiae cln2 rad14 strain, at 50.0 µM, hits give high values
Procedure, shortened: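 Relative to vehicle controls, growth inhibition of compound-treated cln2 rad14 yeast was recorded.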

[5] = NCI Yeast Anticancer Drug Screen. Data for the bub3 strain (AID 167); settings: S. cerevisiae bub3 mutant strain, at 50.0 µM, hits give high values
Procedure, shortened: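 Growth of a checkpoint-deficient yeast mutant is measured after compound exposure. Values represent inhibition relative to vehicle.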

[6] = NCI Yeast Anticancer Drug Screen. Data for the mlh1 rad18 strain (AID 175); settings: S. cerevisiae mlh1 rad18 strain growth inhibition; at 50.0 µM; hits give high values
Procedure, shortened: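 Test agents were incubated with a yeast strain of defined genotype (DNA damage repair defect). Inhibition of growth was derived by comparison with vehicle-exposed cultures.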

Measured: growth inhibition

O=C(OC(=O)c1cccc2ccccc12)c1cccc2ccccc12
inactive: [1] -5.15% | [2] -7.75% | [3] 2.3% | [4] 43.3% | [5] 12% | [6] 13.2%

CC(=N/NC(=S)NCCN1CCCC1)/C(C)=N\NC(=S)NCCN1CCCC1
inactive: [1] 50.6% | [2] 4.95% | [3] 47.6% | [4] 10.6% | [5] 12.7% | [6] 35.1%

NC(N)=NCCCC(O)C(=O)O (stereo not drawn)
inactive: [1] -10.6% | [2] -11.8% | [3] -6.85% | [4] -2.95% | [5] 2.25% | [6] 0.85%

CNC(C#N)c1ccc(OC)cc1 (stereo not drawn)
inactive: [1] 3.55% | [2] 17.9% | [3] -26.9% | [4] -17.4% | [5] -9.75% | [6] -28.4%

CCc1ccc(-c2c(-c3ccccc3)c(-c3ccccc3)c(-c3ccccc3)c(-c3ccccc3)c2-c2ccccc2)cc1
inactive: [1] 31.1% | [2] 6.3% | [3] 21.9% | [4] 26.1% | [5] -6.3% | [6] 30.9%

O=C1C2CC3CC(C2)CC1C3
inactive: [1] 15.1% | [2] -4.5% | [3] 37% | [4] 9.25% | [5] 6.05% | [6] 14.9%

COc1ccc(NC(=O)CC(=O)N/N=C(/C)c2cc3cc(N=Nc4ccccc4Cl)ccc3oc2=O)cc1
inactive: [1] 11.3% | [2] 14.2% | [3] 24.1% | [4] 34% | [5] -11.8% | [6] -10.2%

Cc1c(Br)c(Br)nn1C(C)C(=O)N(C)C (stereo not drawn)
inactive: [1] 1.75% | [2] 1.6% | [3] -4.55% | [4] -40.8% | [5] -31.8% | [6] 4.45%

Cc1cc(S(=O)(=O)O)cc(Cl)c1N
inactive: [1] -11.3% | [2] -27.9% | [3] -0.85% | [4] -0.5% | [5] -23.8% | [6] -9.4%

CC(=O)Nc1ccc(S(=O)(=O)Nc2c(-c3ccccc3)[nH]c(C)c2C(C)=O)cc1
inactive: [1] 1.65% | [2] 7.85% | [3] -10.3% | [4] -0.65% | [5] 1.65% | [6] 13.8%

COc1ccc(CCN=C2CCC(C(=O)NCCc3ccc(OC)c(OC)c3)N2)cc1OC (stereo not drawn)
inactive: [1] -12.9% | [2] -18.9% | [3] 2.6% | [4] -1.3% | [5] -20.5% | [6] -4.25%

CNc1ccc(C(=O)O)cc1
inactive: [1] -7.8% | [2] -14% | [3] -2.25% | [4] 5.1% | [5] -0.5% | [6] -9.9%

C/C(O)=C(\C=N\C(=S)N=Nc1c(O)[nH]c2ccccc12)C(=O)Nc1ccccc1C
inactive: [1] 51.5% | [2] 36.6% | [3] 43.4% | [4] 32.5% | [5] 62% | [6] 62%

O=[N+]([O-])C1CCCCC1
inactive: [1] -11.8% | [2] -34.6% | [3] 3.3% | [4] 17.6% | [5] -8.35% | [6] 14.1%

O=C(Nc1ccccc1Br)c1ccc(F)cc1
inactive: [1] -0.9% | [2] 3.1% | [3] -11.3% | [4] -18.4% | [5] 14.8% | [6] 14.6%

NC(=O)ON=C1CCN(Cc2ccccc2)CC1
inactive: [1] 30.4% | [2] 15.4% | [3] 10.7% | [4] 18.9% | [5] 10.2% | [6] 21.4%

Cc1ccc2nc(N/N=C/c3sccc3C)cc(C)c2c1
inactive: [1] -24.3% | [2] -19.9% | [3] -20.9% | [4] -3.25% | [5] -30.1% | [6] -21.4%

COc1cc(C)c2cccc(C)c2n1
inactive: [1] 6.6% | [2] 3.85% | [3] -0.4% | [4] -32.2% | [5] -8.8% | [6] 8.7%

CCOC(=O)/C=C/CC1CCNC1 (stereo not drawn)
inactive: [1] -22.8% | [2] -2.6% | [3] -13.4% | [4] -52% | [5] -1.5% | [6] -6%

Brc1ccc(-c2[nH]c3ccccc3c2N=Nc2ccccc2)cc1
inactive: [1] 0.85% | [2] -9.6% | [3] 6.45% | [4] -7% | [5] -11.1% | [6] -56.7%

CN(C)c1ccc([N+](=O)[O-])c2c1CCC2
inactive: [1] 9.7% | [2] -4.55% | [3] 7.25% | [4] 5.6% | [5] 6.85% | [6] 6.55%

C=C(CCCC(C)OC(=O)NC(C)c1cccc2ccccc12)[Si](C)(C)C (stereo not drawn)
inactive: [1] -41.7% | [2] -20.1% | [3] -19.6% | [4] -6.6% | [5] 8.3% | [6] -26.4%

O=C(NCCN1CCCCC1)c1ccc(I)cc1
inactive: [1] 9.2% | [2] 0.95% | [3] 24.8% | [4] 10.2% | [5] 22.4% | [6] 8.6%

CCCCCCCCCCCCCCC[N+](C)(C)C
active: [1] 99.5% | [2] 99.3% | [4] 99.2% | [5] 97.5% | [6] 99.5%
inactive: [3] 36.1%

CN(C)C12CCC(c3ccccc31)c1ccccc12
inactive: [1] 29.8% | [2] 20.8% | [3] 27.4% | [4] 8.6% | [5] 36.5% | [6] 4.25%

CCC1(C)CCC(C)c2ccccc21 (stereo not drawn)
inactive: [1] -1.75% | [2] -5.4% | [3] 3.45% | [4] 3.45% | [5] -0.8% | [6] 0.3%

CCC(CC)OCc1ccccc1
inactive: [1] 12.1% | [2] 9.4% | [3] 6.6% | [4] 5.5% | [5] 0.55% | [6] 1.1%

Brc1ccccc2cc(-c3ccccc3)nc1-2
inactive: [1] 54.9% | [2] 30.5% | [3] 34.5% | [4] 19.9% | [5] 37.2% | [6] -7%

CCCCCCC(c1ccc(N(C)C)cc1)c1ccc(N(C)C)cc1
inactive: [1] -6.95% | [2] 15.7% | [3] -4.45% | [4] 13.1% | [5] 24.9% | [6] 29.9%

O=C(c1ccccc1)N1OCCC1Nc1ccc(Br)cc1 (stereo not drawn)
inactive: [1] -9.85% | [2] -7.45% | [3] -3.95% | [4] 13.6% | [5] -15% | [6] 3.65%

Cn1cnc(CCc2ccccc2)n1
inactive: [1] -8.95% | [2] -3.05% | [3] -24.2% | [4] -19% | [5] -24.1% | [6] -11.2%

O=C(Nc1ccccc1CCl)Nc1ccccc1CCl
inactive: [1] -30.9% | [2] -26.4% | [3] -15.8% | [4] 0.7% | [5] -23.2% | [6] -28.8%

O=C(O)C(Oc1ccccc1)Oc1ccccc1
inactive: [1] -24.7% | [2] -13.2% | [3] -11.8% | [4] 5.85% | [5] 6.6% | [6] -4.95%

CN(C(=O)C12C3C4C1C1C2C3C41C(N)=O)C(C)(C)C (stereo not drawn)
inactive: [1] 9.6% | [2] 7.8% | [3] 4.35% | [4] 25.1% | [5] 18.5% | [6] -6.3%

COCC12CCC(OC)C34C5CC6(O)C(OC)CC(OC(C)=O)(C5C6OC(=O)c5ccccc5)C(C(OC)C13)C4N(C)C2 (stereo not drawn)
inactive: [1] -24.5% | [2] -23.8% | [3] -26.5% | [4] -8.9% | [5] -1.45% | [6] -77.5%

O=C(/C=C/c1ccc(Cl)cc1)c1cccs1
inactive: [1] -2.85% | [2] -14.3% | [3] 36.6% | [4] 1.25% | [5] 9.55% | [6] -7.75%

COC(=O)CCCc1c[nH]c2ccccc12
inactive: [1] 7.2% | [2] -9.8% | [3] -3.9% | [4] -0.95% | [5] 14.2% | [6] -1.05%

CC(=O)NC1C(O)C(NC(C)=O)C(OC(C)=O)C(OC(C)=O)C1OC(C)=O (stereo not drawn)
inactive: [1] 33.4% | [2] -9.7% | [3] 4.1% | [4] -15.4% | [5] -0.15% | [6] 1.35%
